# Assay results reported in PubChem BioAssay AID493168 (National Center for Advancing Translational Sciences (NCATS), 2011).
# Results filed as inconclusive are left out. Activity calls are given as the source filed them. Calls come from the whole dose curve; as a rule, active = well fitted inhibition curve with a large enough effect; inconclusive = small, poorly fitted or top-dose-only effect, or effect the other way; inactive = flat fitted curve, though single readings scatter.
# Biological target: Ubiquitin carboxyl-terminal hydrolase 2 (Homo sapiens) (UniProt O75604)
# Assay: Confirmation Assay for Inhibitors of Ubiquitin-specific Protease USP2a Using CHOP2 as the Reporter; note: nearly all actives have a fitted effect of over 55% in size;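 for activity change, negative = inhibition: plate controls were DMSO wells for no effect and full inhibition by NEM control for full effect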
# Conditions: USP2 core, Ub-CHOP2 coupled reporter fluorescence; series mostly up to 38.3 µM; activity change, negative = inhibition: at the top concentration
# From the text: NIH Molecular Libraries Probe Centers Network [MLPCN] NIH Chemical Genomics Center [NCGC] MLSCN Grant: XO1-MH079852-01 PI Name: Nicholson, Ben. Progenra Inc, Malvern, PA NCGC Assay Overview: Homeostasis of cellular proteins is maintained through a combination of synthesis and degradation. The pathway that accounts for the majority of protein degradation is the ubiquitin-proteasomal pathway. Ubiquitin (Ub) is highly conserved in all cells and the generation of a multi-Ub chain typically targets proteins for degradation by the proteasome. However, ubiquitination is highly reversible and dynamic. Deubiquitination, the reverse process, is catalyzed through the action of enzymes referred to as isopeptidases or deubiquitinating enzymes (DUBs). This group of enzymes is collectively responsible for maintaining adequate pools of free ubiquitin and regulating the ubiquitination status of cellular proteins. The class of DUBs referred to as the ubiquitin-specific proteases (USP) family functions endoproteolytically to cleave Ub chains from a wide range of protein substrates. USP2a deubiquitinates fatty acid synthase (FASN) which has recently been identified as an emerging oncology target. To identify inhibitors of USP2a a cell-free assay was employed. […] The reporter enzyme chosen is an […] called CHOP2, which is activated when the Ub is cleaved by USP2. The free and now activated reporter can subsequently act on its reporter substrate. Thus, this coupled assay gives a fluorescent read-out at excitation/emission wavelengths of 485/531. The assay was developed by Progenra, Inc. and has been licensed for sale by LifeSensors, Inc. as Ub-CHOP2-Reporter-Kit (#PR1101).
# NCGC Assay Protocol Summary: The assay buffer, prepared fresh at the day of the assay, contains 20mM Tris-HCl pH 8.0, 2mM CaCl2, 2mM beta-Mercaptoethanol, 0.05% CHAPS. 3ul of 20nM (10nM final) USP2 core, which is stored on ice, is dispensed into a medium-binding black solid Kalypsys 1,536 well plate using the Kalypsys dispenser. The assay plate is then pinned with 23nL compound with the Kalypsys pintool in columns 5-48. The controls are pinned as follows: column 1 two-fold dilutions of 2M NEM in duplicate; column 2 2M NEM (final concentration 38.2mM); column 3&4 DMSO. The assay plate is incubated at RT for 30min. Subsequently, 1.5uL of 100nM (25nM final) Ub-CHOP2 and 1.5uL of 100nM (25nM final) Reporter Substrate (both stored on ice and protected from light) were dispensed into the plate using the Kalypsys dispenser. Plates were read after 60min RT incubation on a ViewLux (Perkin Elmer) plate reader using the following wavelengths Ex 485nm /Em 531nm. Data were normalized to the to AC100 inhibition (NEM). Concentration-response curves were fitted to the normalized data and the concentration-response curves were then classified based on curve quality (r2), response magnitude and degree of measured activity. The time zero reading was used to flag fluorescence artifacts. Keywords: ubiquitination, deubiquitination, proteases, profluorescent, MLSMR, MLPCN, NIH Roadmap, qHTS, NCGC
# Potency is the fitted concentration of half-maximal effect.
# Sequence of Ubiquitin carboxyl-terminal hydrolase 2 (Homo sapiens) (O75604 whole entry, looked up): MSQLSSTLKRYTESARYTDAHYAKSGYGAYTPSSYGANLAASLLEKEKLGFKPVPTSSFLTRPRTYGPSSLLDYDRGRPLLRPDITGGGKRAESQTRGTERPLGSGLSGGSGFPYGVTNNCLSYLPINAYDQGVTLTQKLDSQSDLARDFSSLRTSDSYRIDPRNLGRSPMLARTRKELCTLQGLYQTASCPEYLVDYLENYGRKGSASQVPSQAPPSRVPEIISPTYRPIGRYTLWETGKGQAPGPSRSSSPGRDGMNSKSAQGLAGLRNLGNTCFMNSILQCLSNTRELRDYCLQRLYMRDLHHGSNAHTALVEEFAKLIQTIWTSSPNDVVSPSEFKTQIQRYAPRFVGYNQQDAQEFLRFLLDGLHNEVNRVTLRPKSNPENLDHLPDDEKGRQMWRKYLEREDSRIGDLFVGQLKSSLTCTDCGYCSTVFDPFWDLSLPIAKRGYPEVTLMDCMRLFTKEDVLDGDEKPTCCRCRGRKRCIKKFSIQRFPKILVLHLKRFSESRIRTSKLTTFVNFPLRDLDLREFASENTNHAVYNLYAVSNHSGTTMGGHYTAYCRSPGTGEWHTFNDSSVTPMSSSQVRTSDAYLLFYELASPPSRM
Structure (SMILES),"activity change, negative = inhibition",Potency
COCc1cc(C)nc(SCC[N+](C)(C)CC(=O)Nc2cccc(C(F)(F)F)c2)c1C#N,-13.5% (inactive),–
CCC(=O)Nc1c2c(nn1-c1ccc(F)cc1)CS(=O)C2 (stereo not given),-2.8% (inactive),–
O=C(Nc1cccc(S(=O)(=O)N2CCCC2)c1)c1cncc(Br)c1,-0.951% (inactive),–
CC(C)CCn1c(CN2CCN(C(=O)c3ccco3)CC2)nc2c1c(=O)n(C)c(=O)n2C,-4.33% (inactive),–
O=C(CC1Oc2ccccc2NC1=O)NCc1ccc(Cl)cc1 (stereo not given),-0.66% (inactive),–
O=C(NC(=S)N1CCCc2ccccc21)c1ccc([N+](=O)[O-])cc1,-6.36% (inactive),–
CCN=C1SC(C(=O)Nc2cccc(OCC)c2)CC(=O)N1CC (stereo not given),4.78% (inactive),–
O=C(COc1ccccc1)NCc1nnc(SCC(=O)Nc2nccs2)n1-c1ccccc1,-4.3% (inactive),–
Cc1ccc(NC(=O)CSc2nnc(COc3ccc(C#N)cc3)n2-c2ccccc2)cc1C,1.15% (inactive),–
C[C@](N)(Cc1ccc(O)c(O)c1)C(=O)O,-4.07% (inactive),–
CCOC(=O)C1CCN(CC(O)COc2ccc(C(C)(C)C)cc2)CC1 (stereo not given),0.593% (inactive),–
CCCc1cc(=O)oc2cc(C)c(CN3CCCC3)c(O)c12,-1.5% (inactive),–
CC(C)c1ccc(C2=C(O)c3ccccc3C(=O)C2=O)cc1,-0.0729% (inactive),–
COc1ccccc1-n1c(SCC(=O)Nc2ccc(C)cc2)nc(O)cc1=O,-5.29% (inactive),–
CN(C)C=Nc1ncc2c3ccccc3n(CCN(C)C)c2c1C#N,-4.97% (inactive),–
COc1ccc(CCN2C(=O)/C(=C\c3ccco3)SC2=S)cc1OC,-2.75% (inactive),–
O=C1/C(=C/C=C/c2ccco2)SC(=S)N1c1ccc(O)cc1,–,5.21 µM (active)
Cc1ccc2[nH]c(C)c(CCNC(=O)c3cc4cc([N+](=O)[O-])ccc4oc3=O)c2c1,-1.5% (inactive),–
O=C(O)CCn1c(C2CCCCC2)nc2ccccc21,-3.24% (inactive),–
Nc1cc(N)nc(SCC(=O)N2CCCCC2)n1,-1.88% (inactive),–

Structure (SMILES),"activity change, negative = inhibition",Potency
O=C(CNC(=O)c1ccco1)Nc1ccc(S(=O)(=O)N2CCCC2)cc1,3.54% (inactive),–
O=C(CSc1nccc(=O)[nH]1)N1N=C2/C(=C/c3ccco3)CCCC2C1c1ccco1 (stereo not given),-19.1% (inactive),–
Cc1ccc(C=Nc2ccccc2C(N)=O)cc1,0.371% (inactive),–
C#CCOCCOCCOCCNc1nc(N2CCN(C(=O)CCCCCCCCCCNC(=O)[C@@H](CCSC)n3cc(CCO)nn3)CC2)nc(N2CCN(C(=O)CCCCCCCCCCNC(=O)[C@H](CCCN=C(N)N)n3cc(C[C@@H](C)CC)nn3)CC2)n1,–,13.1 µM (active)
CC(C)(C)c1cc(Br)ccc1OCC(=O)Nc1ncn[nH]1,1.94% (inactive),–
O=C(CCc1nc(-c2ccccc2F)no1)NC1CCCCCC1,-0.733% (inactive),–
CCOC(=O)C(=O)Nc1nc(-c2ccc3c(c2)CCN3C(=O)C2CC2)c(C)s1,-0.268% (inactive),–
Cc1cccc(N2CCN(C(=O)CCc3nc4ccccc4[nH]3)CC2C)c1 (stereo not given),2.72% (inactive),–
COc1ccccc1-c1nnc(SCC(=O)Nc2nc(-c3ccccc3)cs2)n1C,-3.95% (inactive),–
O=C(COC(=O)c1ccc(NS(=O)(=O)c2cccs2)cc1)Nc1nc2c(F)c(F)c(F)cc2s1,–,6.56 µM (active)
O=C(c1ccc(CS(=O)(=O)c2ccc(Br)cc2)o1)N1CCCC1,-3.63% (inactive),–
COc1cccc(/C=N/n2c(SC)nnc2-c2ccccc2)c1O,1.92% (inactive),–
COc1ccc2nc(C)cc(SCC(=O)N/N=C/c3c(OC)ccc4ccccc34)c2c1,-0.136% (inactive),–
Cn1c(C(=O)NCCCN2CCN(c3ccccc3F)CC2)cc2c(=O)n(C)c3ccccc3c21,-0.517% (inactive),–
N#Cc1cc(Sc2ccccn2)c(Sc2ccccn2)cc1C#N,-0.639% (inactive),–
Cc1onc(-c2ccccc2)c1C(=O)N1CCN(C)CC1,3.09% (inactive),–
CCCOC(=O)CCCCC1SCC(NC(=O)OC)C1NC(=O)OC (stereo not given),-0.631% (inactive),–
N#CCc1ccc(NC(=O)/C=C/c2ccc([N+](=O)[O-])o2)cc1,-10.8% (inactive),–
Cc1ccc(S(=O)(=O)Nc2cc(C)c(O)c(S(=O)(=O)c3ccc(C)cc3)c2)cc1,5.44% (inactive),–
C=CCn1c(N)c(C(=O)NCc2cccnc2)sc1=S,-0.483% (inactive),–
